According to PubChem BioAssay (Tox21):
Records with an inconclusive call do not appear. Activity calls are given as the source filed them. Calls follow the shape of the dose curve; as a rule, active = well fitted cell-killing curve with a large enough effect in the repeat runs; inconclusive = weak or mixed curves; inactive = flat fitted curve, though single readings scatter.

Assay: qHTS RealTime-Glo MT Cell Viability Assay in HepG2 cells - 16 hour (AID 1224885); also: nearly all actives have a fitted effect of over 50% in size
Conditions: RealTime-Glo luminescence; series mostly up to 76.8 µM; activity change, negative = cytotoxic: at the top concentration
Description: U.S. Tox21 Program National Center for Advancing Translational Sciences [NCATS] NIH Chemical Genomics Center [NCGC] U.S. Environmental Protection Agency [EPA] National Institutes of Environmental Health Sciences [NIEHS] National Toxicology Program [NTP] U.S. Food and Drug Administration [FDA] Tox21 Assay Overview: Measure of cell viability is critical in the cell-base assay. Analysis of cell viability is necessary for the characterization of cell responses to cytotoxic drugs and environmental stress. A RealTime-Glo MT Cell Viability Assay to monitor cell viability in real time of continues cell culture during 40 hours of compound treatment was used to screen Tox21 10K library compounds in HepG2 cells. The RealTime-Glo MT Cell Viability Assay is a nonlytic, homogeneous, bioluminescent method to measure cell viability in real time using a simple, plate-based method. The assay involves adding NanoLuc luciferase and a cell-permeant prosubstrate to cells in culture. Viable cells reduce the proprietary prosubstrate to generate a substrate for NanoLuc luciferase. This substrate diffuses from cells into the surrounding culture medium, where it is rapidly used by the NanoLuc Enzyme to produce a luminescent signal. The signal correlates with the number of viable cells, making the assay well suited for cytotoxicity studies.
Tox21 Assay Protocol Summary: The mixture of HepG2 cell suspension and reagents were dispensed at 600cells/6 ul/well in 1536-well tissue culture treated black solid bottom plates using a Multidrop dispenser. After the assay plates were incubated at a 37 C/5% CO2 incubator for 5 hours, 23 nL of compounds dissolved in DMSO, positive and negative controls was transferred to the assay plate by a pintool work station. The plates were incubated at 37 C for 40 hours. The luminescence intensity were measured at 0h, 8h, 16h, 24h, 32h and 40h time points using ViewLux plate reader during compound treatment.
% is scaled to controls: 0 for no effect and ±100 for the full control effect; potency is read from the fitted curve at half-maximal effect.

SMILES	activity change, negative = cytotoxic	Potency
Clc1sc(Cl)c(Cl)c1Cl	2.89% (inactive)	
C#C[C@]1(OC(C)=O)CC[C@H]2[C@@H]3CCC4=C/C(=N/O)CC[C@@H]4[C@H]3CC[C@@]21CC	-21.6% [at 35.3 µM] (inactive)	
CC1=CCC(=C(C)C)CC1	-2.51% (inactive)	
O=c1c(O)c(-c2ccc(O)cc2O)oc2cc(O)cc(O)c12	0.974% (inactive)	
O=[N+]([O-])c1ccc(F)c(Cl)c1	-4.45% (inactive)	
CC(C)=CCNc1ncnc2c1ncn2[C@@H]1O[C@H](CO)[C@@H](O)[C@H]1O	-12.8% [at 35.3 µM] (inactive)	
CN(C)Cc1ccccc1O	-1.03% (inactive)	
O=C(O)c1cccc(C(F)(F)F)c1	-0.699% (inactive)	
CC1=Nc2ccccc2C1(C)C	1.7% (inactive)	
CC(C(=O)O)c1ccc2c(c1)[nH]c1ccc(Cl)cc12 (stereo not given)	6.29% [at 35.3 µM] (inactive)	
Cc1c(C)c([N+](=O)[O-])c(C(C)(C)C)c([N+](=O)[O-])c1C	-11.4% (inactive)	
CC(CO)Oc1ccccc1 (stereo not given)	0.858% (inactive)	
Nc1cc(Cl)c(O)c(Cl)c1	-21.5% (inactive)	
COc1ccc2c(c1)c(CC(=O)OC/C=C(\C)CC/C=C(\C)CCC=C(C)C)c(C)n2C(=O)c1ccc(Cl)cc1	-15% [at 35.3 µM] (inactive)	
C/C=C/C=C/COC(=O)C(C)C	-22.5% (inactive)	
Cl[Si](Cl)(c1ccccc1)c1ccccc1	-1.81% (inactive)	
OC[C@@H](O)[C@@H](O)CO	1.97% (inactive)	
CC(C)(C)CC(C)(C)c1ccc(Nc2ccc(C(C)(C)CC(C)(C)C)cc2)cc1	0.171% [at 6.97 µM] (inactive)	
CCO[Si](OCC)(OCC)OCC	-0.221% (inactive)	
Cc1cc(C)c(/C=C2\C(=O)Nc3ccccc32)[nH]1	-12.5% [at 35.3 µM] (inactive)	

SMILES	activity change, negative = cytotoxic	Potency
OC[C@H]1O[C@H](O[C@H]2O[C@H](CO)[C@@H](O)[C@H](O)[C@H]2O)[C@H](O)[C@@H](O)[C@@H]1O	0.054% (inactive)	
ClCCl	0.868% (inactive)	
CC1(C)CCC[C@]2(C)[C@H]3CCO[C@]3(C)CC[C@@H]12	-0.195% (inactive)	
C=Cc1ccccc1C=C	2.41% [at 200 µM] (inactive)	
CN(C)CCN1CCN(c2cccc(Cl)c2)C1=O	0.0127% [at 35.3 µM] (inactive)	
COc1cccc(OC)c1C(=O)O	0.534% (inactive)	
O=C(O)c1cc(O)c2ccccc2c1O		19.5 µM (active)
Oc1cc(Cl)cc(Cl)c1Cl	-10.7% (inactive)	
CCCCCCCCCCCCOC(=O)c1ccc(O)cc1	-1.19% (inactive)	
[Cu+]	-18% (inactive)	
O=[N+]([O-])c1cccc(C(F)(F)F)c1	0.973% (inactive)	
CCCC(=O)OCCc1ccccc1	-1.14% (inactive)	
O=C(/C=C/c1ccccc1)OC/C=C/c1ccccc1	-14.7% (inactive)	
CN1CCN2c3ccccc3Cc3ccccc3C2C1 (stereo not given)	-14.1% [at 35.3 µM] (inactive)	
CCc1cccc(CC)c1NC(=O)CN(CC(=O)O)CC(=O)O	0.174% [at 35.3 µM] (inactive)	
Cc1c2ccccc2c(C)c2c1ccc1ccccc12	-14.1% (inactive)	
CCN(CC)C(=O)c1cc(S(=O)(=O)Cc2ccccc2)c(N2CCC(c3ccccc3)CC2)cc1N(CC)CCN(C)C		19.3 µM (active)
Nc1nc(-c2ccccc2)cs1	0.124% (inactive)	
O=C(O)O	-0.68% [at 6.97 µM] (inactive)	
CCC(C)(CCC(C)C)C(=O)[O][Sn]([CH3])([CH3])[O]C(=O)C(C)(CC)CCC(C)C (stereo not given)	-1.73% (inactive)	
